Measurements taken from PubChem BioAssay.
Inconclusive results are not listed. The source made the active and inactive calls.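 The calls were made as follows, unless noted: active = viability increase at or above a cutoff of the median across tested compounds plus 3 SD (cut at about 8.5% in these data, passing the limit was not always enough); inconclusive = some gains above the cutoff, reason not given; inactive = the rest.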

How the values were obtained:
[1] = Her2 expression decrease, cell viability multiplex – SKBR3 breast tumor cells, AlphaScreen, ATP viability, primary screen (AID 461;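 active = Her2 level under about 52% in both replicate screens, with viability over 70% of control, limit read from the data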;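 as to Her2 level: lower value means less Her2 protein in the cells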;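 as to viability: percent of carrier control wells set as 100% viability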); settings: SKBR3 Her2 protein level, 18-24 h, measured here: SKBR3 viability, ATP luminescence, at 10 µM
[2] = molecular target: Receptor tyrosine-protein kinase erbB-2 (Homo sapiens) (UniProt P04626); test: as above; settings: 18-24 h, at 10 µM, stronger effect = lower value
[3] = reduced viability of SK-BR-3 breast cancer cells – cell-based, 24 h, human, pilot screen (AID 572;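 active = viability at or below 10% of carrier control in both of two separate runs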;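 also: compound exposure lasted between 18 and 24 h rather than exactly 24 h; 100% = carrier-treated control wells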); settings: SK-BR-3 viability, CellTiter-Glo luminescence, at 10 µM, stronger effect = lower value
[4] = HUVEC growth inhibition – cell-based, human, primary screen (AID 575;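 active = viability at or below 30% in both replicate assays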;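 also: 100% = median of untreated cell wells with 0.1% DMSO on each plate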); settings: HUVEC proliferation, CellTiter-Glo luminescence, 72 h; at 10 µM; stronger effect = lower value
[5] = H69AR cell proliferation blockers – human, duplicate replicates, primary screen (AID 580;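 active = viability at or under a set limit in both replicates, limit being median viability minus 3 SD, cut at about 48% in these data, passing the limit was not always enough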;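 also: 100% = mean luminescence of untreated wells and 0% = no signal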); settings: H69AR lung tumor cells viability, ATP luminescence, 72 h; at 10 µM; stronger effect = lower value
[6] = MRP1 drug-resistance reversers in H69AR cells – cell-based, doxorubicin co-treatment, pilot screen (AID 601;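 active = viability loss from added drug above about 55%, and viability with drug at most 40%, in both replicates, limit read from the data, passing the limit was not always enough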); settings: CellTiter-Glo, 72 h, at 10 µM; for differential viability (reversal): stronger effect = higher value
[7] = yeast transport mutant growth inhibition pilot in 384-well plates, post-Golgi transport modulator project (AID 636; in the data active = inhibition above about 31%); settings: absorbance 615 nm, about 18 h, stronger effect = higher value
[8] = growth suppression of yeast trafficking mutant, preliminary HTS, modulators of trafficking downstream of Golgi apparatus project, 1536-format plate, OD 615 nm (AID 637; in the data active = inhibition above about 30%); settings: yeast transport mutant growth, absorbance 615 nm, 18 h; stronger effect = higher value
[9] = S. cerevisiae growth inhibition in permissive medium (OD615), pilot counter-assay for S. cerevisiae lifespan shortening project, permissive growth control (AID 705;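 active = growth inhibition above 25% in both replicates, a cutoff set 3 SD above the mean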); settings: OD615, 24 h, at 10 µM, stronger effect = higher value
[10] = S. cerevisiae growth inhibition in restrictive medium, OD615, pilot screen, restrictive growth control, yeast lifespan reduction project (AID 706;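 active = growth inhibition above a set limit, 3 SD over mean compound inhibition, in both replicates, cut at about 43% in these data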;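 also: modified DeaD lifespan yeast strain shifted to restrictive glucose medium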); settings: OD615, 48 h, at 10 µM, stronger effect = higher value
[11] = doxorubicin toxicity protection in MRP-1 cells – H69AR cells, CellTiter-Glo, duplicate, MRP-1 activator project, pilot screen (AID 807); settings: H69AR viability with doxorubicin, CellTiter-Glo luminescence; at 10 µM; stronger effect = higher value;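 also: compound pretreatment 18-22 h then 72 h combined with doxorubicin; 0% = doxorubicin alone and 100% = vehicle without doxorubicin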
[12] = viability of HCT116 without oncogenic beta-catenin – human colon tumor cells, pilot screen (AID 823;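 active = cell viability at or below a set limit in both duplicate runs, the limit being the all-compound median minus 4 SD, cut at about 23% in these data, passing the limit was not always enough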;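 also: 0% = wells killed by 20 µM Hyamine and 100% = untreated DMSO cell wells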); settings: HCT116 beta-catenin knockout viability, CellTiter-Glo, 60 h; at 10 µM; stronger effect = lower value
[13] = viability of PTEN-null HCT116 cells – cell-based, HCT116 clonal line, CellTiter-Glo, pilot screen (AID 824;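 active = viability at or below 27.92% in each of two runs, the all-compound median minus 4 SD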;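 also: 0% = 20 µM Hyamine control and 100% = vehicle cell control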); settings: HCT116 PTEN-deleted viability, 60 h, at 10 µM, stronger effect = lower value
[14] = RAM pathway blockade in budding yeast – dse1pr::URA3 reporter, 5-FOA selection, pilot screen (AID 869;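 active = inhibition over a set limit, the all-compound mean plus 3 SD, in both replicate runs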;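 also: 0% = DMSO wells with no growth and 100% = 10 µM 1-NA-PP1 with full growth; RAM network block rescues cells from 5-FOA so hits raise OD615 growth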); settings: S. cerevisiae dse1pr::URA3 5-FOA growth, OD615, 2 d; at 10 µM; stronger effect = higher value; strain carries analog-sensitive mutant Cbk1 kinase
[15] = RAM signaling pathway blockade in yeast – S. cerevisiae, Pdr1DBD-CYC8 efflux-inhibited sensitized strain, primary screen (AID 1298;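 active = RAM network inhibition above 8.4% in each of two replicates, 3 SD over the compound average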;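 also: 0% = DMSO untreated cells without growth and 100% = 10 µM 1-NA-PP1 full growth; higher means more yeast growth rescued from 5-FOA killing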); settings: S. cerevisiae cbk1-as DSE1-URA3 strain, 5-FOA growth OD615, 2 d; at 50 µM; stronger effect = higher value
[16] = H69AR cells + 2 uM doxorubicin, measured here: viability with 2 uM doxorubicin, stronger effect = lower value
[17] = H69AR cells, compound alone cytotoxicity

Receptor tyrosine-protein kinase erbB-2 (Homo sapiens), sequence (P04626 whole entry, looked up): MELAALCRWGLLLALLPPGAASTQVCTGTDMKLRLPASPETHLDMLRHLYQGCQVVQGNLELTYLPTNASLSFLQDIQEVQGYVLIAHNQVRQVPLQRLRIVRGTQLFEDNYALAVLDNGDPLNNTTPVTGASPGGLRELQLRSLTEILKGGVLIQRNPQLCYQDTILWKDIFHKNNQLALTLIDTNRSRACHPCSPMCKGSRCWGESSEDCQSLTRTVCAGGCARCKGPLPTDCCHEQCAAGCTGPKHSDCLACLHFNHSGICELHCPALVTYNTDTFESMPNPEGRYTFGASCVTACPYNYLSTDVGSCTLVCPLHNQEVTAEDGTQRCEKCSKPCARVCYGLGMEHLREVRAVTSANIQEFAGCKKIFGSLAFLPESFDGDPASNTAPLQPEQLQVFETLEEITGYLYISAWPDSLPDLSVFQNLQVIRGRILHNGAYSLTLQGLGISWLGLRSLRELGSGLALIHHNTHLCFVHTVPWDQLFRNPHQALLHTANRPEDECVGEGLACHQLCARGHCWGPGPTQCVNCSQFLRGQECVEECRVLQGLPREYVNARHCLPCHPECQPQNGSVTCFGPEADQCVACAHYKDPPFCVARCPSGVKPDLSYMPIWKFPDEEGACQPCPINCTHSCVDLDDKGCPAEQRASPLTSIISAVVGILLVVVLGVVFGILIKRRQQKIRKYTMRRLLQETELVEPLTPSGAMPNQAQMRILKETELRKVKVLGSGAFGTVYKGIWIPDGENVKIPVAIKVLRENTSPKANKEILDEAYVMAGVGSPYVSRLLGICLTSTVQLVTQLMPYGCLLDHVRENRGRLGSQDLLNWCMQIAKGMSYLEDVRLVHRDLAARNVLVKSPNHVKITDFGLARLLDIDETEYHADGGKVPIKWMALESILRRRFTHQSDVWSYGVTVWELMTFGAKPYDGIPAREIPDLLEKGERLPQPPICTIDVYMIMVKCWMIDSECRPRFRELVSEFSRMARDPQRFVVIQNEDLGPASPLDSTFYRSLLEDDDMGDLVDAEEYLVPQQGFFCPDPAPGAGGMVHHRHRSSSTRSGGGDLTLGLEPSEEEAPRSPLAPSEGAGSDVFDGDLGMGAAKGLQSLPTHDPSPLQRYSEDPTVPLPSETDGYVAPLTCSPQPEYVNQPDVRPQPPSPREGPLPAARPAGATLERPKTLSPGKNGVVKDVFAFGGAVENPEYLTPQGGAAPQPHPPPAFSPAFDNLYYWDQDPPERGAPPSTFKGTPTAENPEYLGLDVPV

Structure (SMILES)	viability [1]	Her2 level [2]	viability [3]	viability [4]	viability [5]	differential viability (reversal) ([6]; H69AR cells + 2 uM doxorubicin)	viability [6, 16]	viability [6, 17]	inhibition [7]	inhibition [8]	growth inhibition [9]	growth inhibition [10]	viability increase [11]	viability [12]	viability [13]	inhibition [14]	RAM network inhibition [15]
Cn1cc(C2NC(=O)c3c(sc4c3CCCC4)N2)c2ccccc21 (stereo not given)	99%	78.5% (inactive)	99% (inactive)	61.9% (inactive)	64.9% (inactive)	4.49% (inactive)	60.4%	64.9%	1.6% (inactive)	5.17% (inactive)	-6.96% (inactive)	2.46% (inactive)	-2.92% (inactive)	101% (inactive)	90.8% (inactive)	0.64% (inactive)	2.82% (inactive)
Cc1ccc(C)c2[nH]c(=O)c(CCNC(=O)c3ccc(S(=O)(=O)N(C)C)cc3)cc12	121%	114% (inactive)	121% (inactive)	88.1% (inactive)	82.3% (inactive)	-1.57% (inactive)	83.9%	82.3%	-4.13% (inactive)	-4% (inactive)	-2.9% (inactive)	-22.2% (inactive)	-4.33% (inactive)	93.2% (inactive)	81.5% (inactive)	2.99% (inactive)	3.23% (inactive)
O=C(Nc1ccc(N2CCCC2)cc1)c1ccc(Br)o1	93.5%	93.5% (inactive)	93.5% (inactive)	94.3% (inactive)	101% (inactive)	15.6% (inactive)	85.2%	101%	0.27% (inactive)	1.97% (inactive)	3.95% (inactive)	14.9% (inactive)	-0.48% (inactive)	94% (inactive)	92.3% (inactive)	3.5% (inactive)	6.03% (inactive)
CC1(C)CC(=O)c2cnc(NC(=O)Cc3ccc(Cl)cc3)nc2C1	71.5%	96.5% (inactive)	71.5% (inactive)	96.2% (inactive)	100% (inactive)	10.6% (inactive)	89.6%	100%	-9.46% (inactive)	-0.98% (inactive)	-5.41% (inactive)	-16.6% (inactive)	2.03% (inactive)	94.4% (inactive)	90.6% (inactive)	2.17% (inactive)	5.3% (inactive)
COc1ccc(-c2nc(CCNC(=O)c3ccco3)cs2)cc1OC	96.5%	102% (inactive)	96.5% (inactive)	89.2% (inactive)	77.9% (inactive)	0.52% (inactive)	77.4%	77.9%	-4.67% (inactive)	-2.95% (inactive)	-4.64% (inactive)	-8.75% (inactive)	-3.3% (inactive)	95.3% (inactive)	87.7% (inactive)	0.415% (inactive)	-1.56% (inactive)
